Laboratory results reported in the supplement of paper PMC4709259.
Counter-ions that a name gives are not always drawn. ± gives the standard deviation.

tested on: Jurkat; test: mean cell size (FSC-A) relative to DMSO control (fraction of control); higher = larger cells; conditions: 48 h
Procedure, shortened: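 Jurkat cells at 600 cells/µl were incubated for 1 h and then treated for 48h with the Enzo Screen-Well FDA Approved Drug Library v2.0 at 25µM, with DMSO at 0.9% (v/v) final. Compounds that reduced counts below 20% of controls were retested in 10-fold dilutions down to 25nM. Cell count and mean cell size, taken as forward scatter area, were measured by flow cytometry relative to solvent-only controls. Each plate carried 6-12 controls, and values are means of 3 biological replicates.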

Row | Compound | mean cell size
1 | Cc1cc2c(s1)Nc1ccccc1N=C2N1CCN(C)CC1 [Olanzapine] (concentration: 25 µM) | 1.02 ± 0.06
2 | CCOC(=O)[C@H](CCc1ccccc1)N[C@@H](C)C(=O)N1Cc2ccccc2C[C@H]1C(=O)O [Quinapril·HCl] (concentration: 25 µM) | 0.998 ± 0.022
3 | O=C(O)C1(C(=O)O)CCC1.[NH2-].[NH2-].[Pt+2] [Carboplatin] (concentration: 25 µM) | 1.08 ± 0.016
4 | CC[C@H](C)[C@H](N)C1=N[C@H](C(=O)N[C@@H](CC(C)C)C(=O)N[C@H](CCC(=O)O)C(=O)N[C@H](C(=O)N[C@H]2CCCCNC(=O)[C@H](CC(N)=O)NC(=O)[C@@H](CC(=O)O)NC(=O)[C@H](Cc3cnc[nH]3)NC(=O)[C@@H](Cc3ccccc3)NC(=O)[C@H]([C@@H](C)CC)NC(=O)[C@@H](CCCN)NC2=O)[C@@H](C)CC)CS1 [Bacitracin] (concentration: 25 µM) | 0.977 ± 0.038
5 | CCOC(=O)[C@H](CCc1ccccc1)N[C@@H](C)C(=O)N1CCC[C@H]1C(=O)O [Enalapril] (concentration: 25 µM) | 1.01 ± 0.029
6 | CC(=O)OCC(=O)[C@@]12OC3(CCCC3)O[C@@H]1C[C@H]1[C@@H]3CCC4=CC(=O)C=C[C@]4(C)[C@@]3(F)[C@@H](O)C[C@@]12C [Amcinonide] (concentration: 25 µM) | 0.994 ± 0.064
7 | CC(CCc1ccccc1)NCC(O)c1ccc(O)c(C(N)=O)c1 (stereo not given) [Labetalol·HCl] (concentration: 25 µM) | 0.928 ± 0.049
8 | Cc1ccccc1C(=O)Nc1ccc(C(=O)N2CCCC(O)c3cc(Cl)ccc32)c(C)c1 (stereo not given) [Tolvaptan] (concentration: 25 µM) | 0.951 ± 0.055
9 | COC(=O)C1=C(C)NC(C)=C(C(=O)OC)C1c1ccccc1[N+](=O)[O-] [Nifedipine] (concentration: 2.5 µM) | 1.02 ± 0.036
10 | Cc1cccc(C)c1NC(=O)C1CCCCN1C (stereo not given) [Mepivacaine·HCl] (concentration: 25 µM) | 0.91 ± 0.035
11 | OC[C@H]1O[C@@H](O[C@@H]2[C@@H](CO)OC(O)(CO)[C@H]2O)[C@H](O)[C@@H](O)[C@H]1O (mixture of isomers) [Lactulose] (concentration: 25 µM) | 0.938 ± 0.046
12 | C[C@H]1[C@H](NC(=O)/C(=N\OC(C)(C)C(=O)O)c2csc(N)n2)C(=O)N1S(=O)(=O)O [Aztreonam] (concentration: 25 µM) | 0.927 ± 0.022
13 | Cc1onc(-c2ccccc2)c1C(=O)N[C@@H]1C(=O)N2[C@@H]1SC(C)(C)[C@@H]2C(=O)O [Oxacillin·Na] (concentration: 25 µM) | 0.9367 ± 0.005
14 | CC12CC3CC(C)(C1)CC(N)(C3)C2 [Memantine·HCl] (concentration: 25 µM) | 1 ± 0.061
15 | CN(CCOc1ccc(NS(C)(=O)=O)cc1)CCc1ccc(NS(C)(=O)=O)cc1 [Dofetilide] (concentration: 25 µM) | 0.962 ± 0.015
16 | C=CC[C@@H]1/C=C(\C)C[C@H](C)C[C@H](OC)[C@H]2O[C@@](O)(C(=O)C(=O)N3CCCC[C@H]3C(=O)O[C@H](/C(C)=C/[C@@H]3CC[C@@H](O)[C@H](OC)C3)[C@H](C)[C@@H](O)CC1=O)[C@H](C)C[C@@H]2OC [Tacrolimus (Fk506)] (concentration: 25 µM) | 0.83 ± 0.065
17 | N=c1nc(N2CCCCC2)cc(N)n1O [Minoxidil] (concentration: 25 µM) | 1 ± 0.024
18 | CC(C)NCC(O)c1ccc(O)c(O)c1 (racemic) [(±) Isoproterenol·HCl] (concentration: 25 µM) | 0.981 ± 0.047
19 | CCC1(c2ccccc2)C(=O)NCNC1=O [Primidone] (concentration: 25 µM) | 1 ± 0.021
20 | CC(=O)Oc1cc2c(s1)CCN(C(C(=O)C1CC1)c1ccccc1F)C2 (stereo not given) [Prasugrel] (concentration: 25 µM) | 1.06 ± 0.023

Row | Compound | mean cell size
21 | Oc1ccc(C2CNCCc3c2cc(O)c(O)c3Cl)cc1 (stereo not given) [Fenoldopam Mesylate] (concentration: 25 µM) | 0.886 ± 0.059
22 | CS(=O)(=O)CCNCc1ccc(-c2ccc3ncnc(Nc4ccc(OCc5cccc(F)c5)c(Cl)c4)c3c2)o1 [Lapatinib Ditosylate] (concentration: 25 µM) | 0.924 ± 0.072
23 | CC1=C(C(=O)O)N2C(=O)[C@@H](NC(=O)[C@H](N)c3ccccc3)[C@H]2SC1 [Cephalexin Monohydrate] (concentration: 25 µM) | 0.9873 ± 0.0068
24 | COc1c(C)c2c(c(O)c1C/C=C(\C)CCC(=O)O)C(=O)OC2 [Mycophenolic Acid] (concentration: 2.5 µM) | 1.01 ± 0.014
25 | CO[C@@]1(NC(=O)C2SC(=C(C(N)=O)C(=O)O)S2)C(=O)N2C(C(=O)O)=C(CSc3nnnn3C)CS[C@@H]21 (stereo not given in full) [Cefotetan Disodium] (concentration: 25 µM) | 0.951 ± 0.017
26 | Nc1nc(O)c2ncn(CCC(CO)CO)c2n1 [Penciclovir] (concentration: 25 µM) | 0.95 ± 0.021
27 | CN1CCc2cccc3c2[C@H]1Cc1ccc(O)c(O)c1-3 [Apomorphine·HCl Hemihydrate] (concentration: 2.5 µM) | 1.031 ± 0.0071
28 | C=C[C@H]1CN2CC[C@H]1C[C@@H]2[C@@H](O)c1ccnc2ccc(OC)cc12 [Quinidine·HCl·H2O] (concentration: 25 µM) | 0.9234 ± 0.0047
29 | CCCCC(C)(O)C/C=C/[C@H]1[C@H](O)CC(=O)[C@@H]1CCCCCCC(=O)OC (mixture of isomers) [Misoprostol] (concentration: 25 µM) | 0.939 ± 0.037
30 | COc1cc([C@@H]2c3cc4c(cc3[C@@H](O[C@@H]3O[C@@H]5CO[C@@H](C)O[C@H]5[C@H](O)[C@H]3O)[C@H]3COC(=O)[C@H]23)OCO4)cc(OC)c1O [Etoposide] (concentration: 250 nM) | 1.25 ± 0.076
31 | N=C(NCCCCCCNC(=N)NC(=N)Nc1ccc(Cl)cc1)NC(=N)Nc1ccc(Cl)cc1 [Chlorhexidine Dihydrochloride] (concentration: 2.5 µM) | 0.986 ± 0.017
32 | N=C(N)NCCCC[C@@H]1NC(=O)CCSSC[C@@H](C(N)=O)NC(=O)[C@@H]2CCCN2C(=O)[C@H](Cc2c[nH]c3ccccc23)NC(=O)[C@H](CC(=O)O)NC(=O)CNC1=O [Eptifibatide] (concentration: 25 µM) | 0.988 ± 0.031
33 | O=C(c1ccccc1)c1ccc2n1CCC2C(=O)O (stereo not given) [Ketorolac Tromethamine] (concentration: 25 µM) | 0.907 ± 0.024
34 | Cc1nc(-c2ccc(OCC(C)C)c(C#N)c2)sc1C(=O)O [Febuxostat] (concentration: 25 µM) | 1 ± 0.024
35 | Cc1ccccc1N1C(=O)c2cc(S(N)(=O)=O)c(Cl)cc2NC1C (stereo not given) [Metolazone] (concentration: 25 µM) | 0.997 ± 0.03
36 | CO[C@@]1(NC(=O)Cc2cccs2)C(=O)N2C(C(=O)O)=C(COC(N)=O)CS[C@@H]21 [Cefoxitin·Na] (concentration: 25 µM) | 0.939 ± 0.031
37 | C[C@@H]1[C@H](O)[C@@H](C)/C=C/C=C/C=C/C=C/C=C/C=C/C=C/[C@H](O[C@@H]2O[C@H](C)[C@@H](O)[C@H](N)[C@@H]2O)C[C@@H]2O[C@](O)(C[C@@H](O)C[C@@H](O)[C@H](O)CC[C@@H](O)C[C@@H](O)CC(=O)O[C@H]1C)C[C@H](O)[C@H]2C(=O)O [Amphotericin B] (concentration: 25 µM) | 1.016 ± 0.0092
38 | Nc1nnc(-c2cccc(Cl)c2Cl)c(N)n1 [Lamotrigine] (concentration: 25 µM) | 1.01 ± 0.028
39 | Cc1ncc([N+](=O)[O-])n1CCO [Metronidazole] (concentration: 25 µM) | 0.928 ± 0.012
40 | CCOc1cc(CC(=O)N[C@@H](CC(C)C)c2ccccc2N2CCCCC2)ccc1C(=O)O [Repaglinide] (concentration: 25 µM) | 1.03 ± 0.022
